GPT2 inhibitor – blocks human glutamate pyruvate transaminase 2. Q8TD30. Recombinant GPT2, coupled pyruvate oxidase/HRP Amplex Red fluorescence. Potency, µM (doses to about 57.7 µM), for inactives: at the highest dose activity change, negative = inhibition, hits mostly inhibitors. 100,000 tested, 0.25% active. AID 1671188; also: nearly all actives have a fitted effect of over 60% in size
Target sequence (Q8TD30 whole entry, looked up): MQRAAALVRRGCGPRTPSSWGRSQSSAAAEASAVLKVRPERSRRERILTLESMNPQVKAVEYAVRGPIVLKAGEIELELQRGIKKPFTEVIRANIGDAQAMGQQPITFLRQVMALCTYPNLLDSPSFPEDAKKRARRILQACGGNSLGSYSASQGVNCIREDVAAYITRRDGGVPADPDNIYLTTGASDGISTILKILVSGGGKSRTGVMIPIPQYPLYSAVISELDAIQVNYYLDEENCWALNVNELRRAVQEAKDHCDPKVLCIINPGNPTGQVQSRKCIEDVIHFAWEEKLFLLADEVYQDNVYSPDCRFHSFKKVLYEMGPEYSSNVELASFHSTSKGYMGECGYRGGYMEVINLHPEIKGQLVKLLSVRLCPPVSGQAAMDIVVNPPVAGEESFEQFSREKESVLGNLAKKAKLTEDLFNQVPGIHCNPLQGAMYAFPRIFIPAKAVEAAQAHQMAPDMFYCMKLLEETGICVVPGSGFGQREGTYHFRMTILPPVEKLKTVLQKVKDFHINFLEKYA
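Fluorescence read-out: pyruvate from GPT2 turnover coupled to pyruvate oxidase, HRP and Amplex Red (0.2mM ThPP, 0.2U/mL PO and HRP, 50uM Amplex final). Substrates 250uM a-KG, 2mM L-alanine; enzyme 10ng/uL; 30 min RT.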
NIH3T3 tox – NIH 3T3 cell cytotoxicity | Potency, µM (series often up to 96.7 µM), without a hit: at the top dose activity change, negative = cytotoxicity, most hits filed as inhibitors | 94,000 tested, 4.3% active | AID 1345082 | NIH 3T3 viability, CellTiter-Glo ATP luminescence, 48-72 h; also: nearly all actives have a fitted effect of over 55% in size
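Cytotoxicity was measured by CellTiter-Glo ATP luminescence after 48 or 72 h compound exposure at 37 °C. Mouse NIH 3T3 fibroblasts were seeded at 400 cells/well and dosed by 23 nL pin transfer.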
HEK293 tox – cytotoxic compounds in HEK 293 cells; HEK 293 viability, ATP luminescence (CellTiter-Glo), 48-72 h; Potency, µM (top dose mostly 115 µM), for inactives: at the top dose activity change, negative = cytotoxicity, most hits filed as inhibitors; 94,000 tested, 6.6% active; AID 1345083; also: nearly all actives have a fitted effect of over 60% in size
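HEK 293 seeded at 250 cells/well receive compound via pintool. After 48 or 72 hr at 37 degree Celsius, 5% CO2 and 95% humidity, CellTiter-Glo is dispensed and luminescence read following 10 min at room temperature.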
NPR1 antag – antagonists of human natriuretic peptide receptor Npr1; HEK293 hNpr1 GloSensor cGMP, ANP-stimulated luminescence; Potency, µM (series often up to 46.3 µM), inactives show at the highest dose activity change, negative = inhibition, usual class: inhibitors; 76,000 tested, 1.6% active; calls by dose curve; also: nearly all actives have a fitted effect of over 60% in size
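Compound pre-incubated 30 min at room temperature on GloSensor-loaded HEK293 cells stably carrying hNpr1 and the pGS-40F cGMP biosensor. Stimulation uses hNppA at 0.1 nM final; luminescence is taken at baseline and 20 min post-agonist.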
Luciferase inh – blocks purified firefly luciferase enzyme activity; 76,000 tested, 2.5% active; purified P. pyralis luciferase, luminescence, biochemical; P08659; Potency, µM (series often up to 115 µM), most hits filed as inhibitors; also: nearly all actives have a fitted effect of over 65% in size
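FLuc 10nM, D-luciferin 10uM, ATP 10uM, Mg acetate 10mM, Tris acetate pH 7.5, Tween/BSA; cpd qHTS; enzyme added last; CCD luminescence.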
* hit, by the source's call; i = inactive; ? = inconclusive; . = no result given; [ ] = dose if it differs, or a comment. Hits are enriched below; roughly 10% of the tested compounds scored in any of these assays. Unless noted, calls follow the shape of the dose curve; as a rule, active = well fitted curve in the direction sought with a large enough effect; inconclusive = small, poorly fitted or top-dose-only effect, or another doubt; inactive = no such curve, though single readings can be large; an effect the other way counts as inactive or inconclusive. % is scaled to controls: 0 for no effect and ±100 for the full control effect; potency is read from the fitted curve at half-maximal effect.

SMILES	GPT2 inhibitor	NIH3T3 tox	HEK293 tox	NPR1 antag	Luciferase inh
Cc1ccc(CC(=O)N2CCCN(c3cc(-c4ccccc4)[nH]n3)CC2)cc1	?	?	50µM*	-18%	i
COc1ccc(-c2ccc(C(=O)NCc3cccc(F)c3)cc2)nn1	.	-25%	?	.	.
Cc1cccc(CN2CCCC3(CCN(Cc4cccc(O)c4)C3)C2)c1 (centres undefined)	2%	?	?	-15%	i
O=C1CO[C@H](c2ccc(NS(=O)(=O)c3ccccc3)cc2)[C@@H](CO)N1	-2%[88.5 µM]	-27%[174 µM]	0%[172 µM]	5%[70.6 µM]	i
COc1ccccc1C(=O)N1CCCn2nc(C)c(-c3ccccc3N3CCCC3)c21	i	?	56µM*	-11%[70.6 µM]	i
CCNC(=O)c1cccnc1OC1CCN(C(=O)c2sccc2C)C1 (centres undefined)	i	-13%	-11%	-4%	i
CCOC(=O)C1=C(C)N=C2SC=C(CC(=O)N3CCOCC3)N2C1c1cccc(Cl)c1 (centres undefined)	4%	-21%	?	-24%	i
CCNC(=O)c1cccnc1OC1CCN(C(=O)c2ccccc2OC)C1 (centres undefined)	i	i	1%	-1%	i
COc1cccc(N2C(=O)NC(=NC3CCCCC3)C23CCN([S+](=O)([O-])c2ccccc2)C3)c1 (centres undefined)	-16%	i	i	.	.
COc1ccc(C(=O)N2CCCN(C)c3ccccc32)c(OC)c1	?	?	?	-22%	i
Cc1ccc(C(=O)NC2CCN(Cc3cccc(-c4cccc(C)c4)c3)CC2)cc1	i	32µM*	40µM*	.	.
Cc1cc(NC(=O)CN2C(=O)NC(c3ccc(Cl)cc3)C3=C2COC3=O)ccc1Br (centres undefined)	i	25µM*	?	-25%	i
COc1cccc(C(O)c2nc(C(=O)Nc3nc(C)cs3)c(C)o2)c1 (centres undefined)	-6%[88.5 µM]	?	?	18µM*	?
CC(=O)NCCc1c[nH]c2ccc(O)cc12	3.2µM*	.	.	.	.
COc1ccc(C(=O)N[C@H]2C[C@@H](c3nc(-c4cncnc4)no3)N(C)C2)cc1	i	-12%[138 µM]	-4%[172 µM]	3%[70.6 µM]	?
O=C(c1ccc(=O)[nH]c1)N1CCC2(CCCN(Cc3ccccc3F)C2=O)C1 (centres undefined)	i	-17%	1%	-4%	i
COc1ccc(-c2cc(N3CCCC(NC(=O)c4cc(C)ccc4C)C3)n[nH]2)cc1 (centres undefined)	?	32µM*	?	-19%	i
COCCCNC(=O)c1cn2cc(-c3cccc(C#N)c3)sc2n1	-16%	45µM*	?	.	.
Cc1ccc2c(C)c(C(=O)N(C)Cc3noc4c3CCCC4)oc2c1	-30%	?	45µM*	-13%	i
Cc1ccc(N2CCN(C(=O)c3cc4n(n3)CC(c3ccc(Cl)cc3)OC4)CC2)cc1 (centres undefined)	-7%	?	?	?	i
CN(C)C(=O)[C@@H]1CN(S(=O)(=O)c2ccccc2)C[C@H]1CO	i	-23%	-15%	.	.
CC(=O)Nc1ccc(C(=O)NC2CCN(c3cc(-c4ccccc4)[nH]n3)CC2)cc1	i	?	-22%	-12%	i
COc1ccc(OC)c(S(=O)(=O)N[C@H]2CO[C@H]3[C@@H]2OC[C@H]3OC(=O)Nc2cccc(C(C)=O)c2)c1	1%	-3%	-5%	2%	i
CS(=O)(=O)N(C1CC1)C1CCOC2(CCN(C(=O)c3ccc(F)cc3)CC2)C1 (centres undefined)	i	-18%	1%	4%	i
CN(C)Cc1cc(C[C@@H]2C[C@H](NCc3ccccc3O)C2(C)C)no1	3%[88.5 µM]	?	56µM*	-1%[70.6 µM]	i
SMILES	GPT2 inhibitor	NIH3T3 tox	HEK293 tox	NPR1 antag	Luciferase inh
O=C(NCC1CCN(Cc2cccc(Cl)c2)CC1)[C@@H]1CCCN(c2ncnc3c2nc2n3CCCC2)C1	1%	.	.	.	.
COc1ccccc1N1CCN(C(=O)C(C)[C@@H]2CCc3c(C)cc(OCCN4CCOCC4)c(C)c3C2)CC1 (some centres undefined)	i	?	22µM*	?	i
CC(C)c1nc2c(c(-c3ccc(Cl)cc3)n1)CCN(Cc1ccc(F)cc1)CC2	i	?	40µM*	.	.
O=C(C[C@@H]1C[C@H]2O[C@H](CNC3CCCCC3)[C@@H](O)[C@H]2O1)N1CCC(F)(F)C1	-5%[88.5 µM]	i	i	7%[70.6 µM]	i
COCc1nc(-c2ccc(OC3CCN(C(=O)c4sc(C)nc4C)C3)cc2)no1 (centres undefined)	-9%	-20%	?	-15%	i
Cc1ccc(NC(=O)N2CCc3c(C(=O)N(C)C)cccc32)cc1	3%	?	2%	-1%	16µM*
COc1cccc(CN2CCOC3CCN(Cc4cccc(F)c4)CC3C2=O)c1 (centres undefined)	0%[88.5 µM]	-21%[138 µM]	?	1%[70.6 µM]	i
C[S+](=O)([O-])CCn1ncc2cc(OCC3CCN(c4ncccn4)CC3)ccc21	-7%[88.5 µM]	-5%[138 µM]	?	?	45µM*
O=C1[C@H]2CN(Cc3ccc(F)c(Cl)c3)C[C@H]2C(=O)N1Cc1ccc2c(c1)OCO2	-2%	?	35µM*	-18%	i
Cc1cc(NC(=O)c2ccc3c(c2)N(C)C2CCCCN2C3=O)ccc1Cl (centres undefined)	i	-24%	?	-1%	25µM*
CC(C)CN1C(=O)c2ccccc2C(C(=O)Nc2nccs2)C12CCCC2 (centres undefined)	3%	?	?	-6%	i
CCOc1ccccc1C(=O)N1CCN(C(=O)c2nnn3c2COC(c2ccccc2)C3)CC1 (centres undefined)	5%	-18%	?	0%	i
O=C(Cc1ccc(Cl)cc1)NCCNC(=O)c1cccc(-c2ccc(C(F)(F)F)cc2)c1	?	35µM*	?	.	.
O=C(c1ccccc1F)N1CCC2(CC1)CC(c1cccc(C(F)(F)F)c1)=NO2	.	?	40µM*	.	.
Cc1ccc(C2=NC3(CCN(C(=O)c4ccccc4Cl)CC3)ON2)cc1	1%	-26%	-25%	?	32µM*
CC(=O)N1CCC2(CC1)CN(C(=O)c1ccc3[nH]ccc3c1)Cc1ccccc1O2	-18%	-18%	-16%	.	.
CC(=O)N1CCC(COc2ccc3c(cnn3CC[S+](C)(=O)[O-])c2)CC1	-11%[88.5 µM]	?	-25%[172 µM]	-1%[70.6 µM]	?
Cc1ccc(NC(=O)Cn2c(=O)n(-c3ccccc3)c(=O)c3c2cc(C)n3C)cc1	3%	22µM*	40µM*	3%	i
O=C(c1cc(F)cc(F)c1)N1CCN(C2CCN(Cc3cccnc3)C2=O)CC1 (centres undefined)	i	-8%	-22%	-4%	i
CCOc1ccc(NC(=O)Cn2c(C)ccc(NC(=O)Nc3cccc(C)c3)c2=O)cc1	-9%	28µM*	40µM*	0%	?

Source: PubChem BioAssay (National Center for Advancing Translational Sciences (NCATS))
